Experiment in all cases: DAPPL (digital affinity profiling via proximity ligation, sequencing); 10 mM Tris-HCl pH 7.5, 50 mM NaCl, 1 mM DTT, 4% glycerol, room temperature, 30 min; GST-TFs on glutathione beads, 16-mer random dsDNA library, 0.1% formaldehyde crosslink after washing; high values mean tight binding
What all share (details): protein: recombinant; tags: N-terminal GST; dsDNA, one strand shown

Test [1] has as its target T1, FLI1 (Homo sapiens, UniProt Q01543 1-452).
T1 sequence: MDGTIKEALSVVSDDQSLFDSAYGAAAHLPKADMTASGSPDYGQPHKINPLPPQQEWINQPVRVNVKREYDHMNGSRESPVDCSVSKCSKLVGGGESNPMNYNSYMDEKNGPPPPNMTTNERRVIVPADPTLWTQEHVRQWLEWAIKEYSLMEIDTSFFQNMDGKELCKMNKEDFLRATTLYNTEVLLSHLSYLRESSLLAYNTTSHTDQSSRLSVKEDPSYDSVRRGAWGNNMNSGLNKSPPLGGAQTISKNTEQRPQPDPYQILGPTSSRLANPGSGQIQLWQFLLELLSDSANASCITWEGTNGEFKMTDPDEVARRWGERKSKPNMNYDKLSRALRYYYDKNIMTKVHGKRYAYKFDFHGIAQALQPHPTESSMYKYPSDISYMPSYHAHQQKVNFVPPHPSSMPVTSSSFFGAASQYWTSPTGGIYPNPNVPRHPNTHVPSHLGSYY
A digest of the protocol: (§1)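 Pools were built from human transcription factors expressed in yeast as GST fusions, captured on glutathione beads and DNA-barcoded, along with a tag-only sample. Incubation with 200 nmole of a 16-mer random double-stranded DNA library lasted 30 min at room temperature in Tris/NaCl/DTT/glycerol buffer, and was followed by washing, 0.1% formaldehyde crosslinking, proximity ligation, PCR amplification and Illumina NextSeq500 sequencing. Binding signal is the quotient of each hexamer's read frequency for a factor and its frequency for the tag-only sample.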

Test [2] deals with T2, ELK1 (Homo sapiens, UniProt P19419 1-428).
T2 sequence: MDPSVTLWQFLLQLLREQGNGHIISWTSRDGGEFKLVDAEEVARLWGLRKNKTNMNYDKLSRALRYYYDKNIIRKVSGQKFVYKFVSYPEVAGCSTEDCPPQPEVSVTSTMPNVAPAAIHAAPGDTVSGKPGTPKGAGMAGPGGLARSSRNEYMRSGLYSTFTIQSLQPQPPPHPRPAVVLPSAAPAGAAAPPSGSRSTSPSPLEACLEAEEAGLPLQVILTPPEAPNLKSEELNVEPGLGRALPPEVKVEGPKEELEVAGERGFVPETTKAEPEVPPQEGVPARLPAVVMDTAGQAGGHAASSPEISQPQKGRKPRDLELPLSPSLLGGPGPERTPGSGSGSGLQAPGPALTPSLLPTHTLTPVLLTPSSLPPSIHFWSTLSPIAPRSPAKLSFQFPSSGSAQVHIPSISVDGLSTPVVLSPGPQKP
A digest of the protocol: as §1

In test [3] the target is T3, GABPA (Homo sapiens, UniProt Q06546 1-454).
T3 sequence: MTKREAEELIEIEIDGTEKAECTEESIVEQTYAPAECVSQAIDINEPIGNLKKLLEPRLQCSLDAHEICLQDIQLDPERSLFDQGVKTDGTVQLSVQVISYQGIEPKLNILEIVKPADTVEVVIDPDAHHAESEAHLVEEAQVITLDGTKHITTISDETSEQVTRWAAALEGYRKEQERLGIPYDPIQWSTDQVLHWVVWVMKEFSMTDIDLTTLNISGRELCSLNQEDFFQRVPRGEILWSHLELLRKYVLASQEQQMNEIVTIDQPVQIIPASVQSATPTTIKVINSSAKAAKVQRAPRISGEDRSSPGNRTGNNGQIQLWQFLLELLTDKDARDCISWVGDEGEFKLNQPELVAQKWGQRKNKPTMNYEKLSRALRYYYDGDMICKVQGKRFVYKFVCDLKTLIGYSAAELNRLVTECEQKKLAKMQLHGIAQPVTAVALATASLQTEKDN
A digest of the protocol:
as §1

The target in test [4] is T4, ERG (Homo sapiens, UniProt P11308 1-479).
T4 sequence: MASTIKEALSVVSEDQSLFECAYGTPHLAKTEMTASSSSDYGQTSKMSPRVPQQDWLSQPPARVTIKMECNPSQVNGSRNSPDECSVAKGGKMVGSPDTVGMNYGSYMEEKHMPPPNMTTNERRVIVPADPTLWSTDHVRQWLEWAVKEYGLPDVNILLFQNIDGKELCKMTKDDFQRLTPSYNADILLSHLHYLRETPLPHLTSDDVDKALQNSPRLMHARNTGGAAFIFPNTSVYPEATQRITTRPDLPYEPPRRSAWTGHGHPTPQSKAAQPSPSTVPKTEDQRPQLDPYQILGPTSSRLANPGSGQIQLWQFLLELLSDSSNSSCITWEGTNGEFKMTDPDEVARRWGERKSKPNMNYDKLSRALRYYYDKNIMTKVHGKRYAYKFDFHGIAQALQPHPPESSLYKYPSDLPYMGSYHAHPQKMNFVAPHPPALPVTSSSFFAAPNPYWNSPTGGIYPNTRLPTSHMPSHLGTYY
A digest of the protocol: as §1

For test [5], the target named is ELF1 (Homo sapiens, UniProt P32519 1-619). A digest of the protocol: as §1
In test [6] the target is T5, EHF (Homo sapiens, UniProt Q9NZC4 1-300).
T5 sequence: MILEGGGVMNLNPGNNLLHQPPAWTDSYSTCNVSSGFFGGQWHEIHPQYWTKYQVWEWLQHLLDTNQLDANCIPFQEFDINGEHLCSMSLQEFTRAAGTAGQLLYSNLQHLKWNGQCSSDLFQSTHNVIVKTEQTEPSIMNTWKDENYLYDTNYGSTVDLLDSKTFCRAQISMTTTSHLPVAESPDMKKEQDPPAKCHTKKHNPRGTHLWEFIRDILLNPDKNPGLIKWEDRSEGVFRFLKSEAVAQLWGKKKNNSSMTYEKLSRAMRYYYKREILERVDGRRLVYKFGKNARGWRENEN
A digest of the protocol: as §1

Test [7] concerns the target SPI1 (Homo sapiens, UniProt P17947 1-270). A digest of the protocol: as §1
For test [8], the target named is SPIB (Homo sapiens, UniProt Q01892 1-262). A digest of the protocol: as §1
Test [9] deals with T6, ELK3 (Homo sapiens, UniProt P41970 1-407).
T6 sequence: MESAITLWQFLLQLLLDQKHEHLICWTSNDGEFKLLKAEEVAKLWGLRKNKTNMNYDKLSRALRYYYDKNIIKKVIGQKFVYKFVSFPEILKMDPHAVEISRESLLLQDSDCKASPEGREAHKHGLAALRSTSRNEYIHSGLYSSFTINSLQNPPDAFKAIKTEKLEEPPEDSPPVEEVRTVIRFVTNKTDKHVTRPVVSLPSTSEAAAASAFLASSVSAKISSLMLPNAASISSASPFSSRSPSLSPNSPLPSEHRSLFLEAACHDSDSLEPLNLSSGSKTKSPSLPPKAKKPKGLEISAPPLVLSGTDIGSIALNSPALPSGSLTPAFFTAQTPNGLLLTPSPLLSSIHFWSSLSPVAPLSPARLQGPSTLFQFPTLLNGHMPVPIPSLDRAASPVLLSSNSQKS
A digest of the protocol:
as §1

Sequence of SPIB (Q01892 whole entry): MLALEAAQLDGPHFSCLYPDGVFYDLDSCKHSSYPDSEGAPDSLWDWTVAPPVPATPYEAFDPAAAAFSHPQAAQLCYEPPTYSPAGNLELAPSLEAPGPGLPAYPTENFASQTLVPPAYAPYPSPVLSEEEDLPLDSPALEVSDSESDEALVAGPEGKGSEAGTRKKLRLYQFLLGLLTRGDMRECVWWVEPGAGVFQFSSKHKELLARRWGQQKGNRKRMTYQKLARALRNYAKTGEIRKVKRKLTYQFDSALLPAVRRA
Sequence of ELF1 (P32519 whole entry): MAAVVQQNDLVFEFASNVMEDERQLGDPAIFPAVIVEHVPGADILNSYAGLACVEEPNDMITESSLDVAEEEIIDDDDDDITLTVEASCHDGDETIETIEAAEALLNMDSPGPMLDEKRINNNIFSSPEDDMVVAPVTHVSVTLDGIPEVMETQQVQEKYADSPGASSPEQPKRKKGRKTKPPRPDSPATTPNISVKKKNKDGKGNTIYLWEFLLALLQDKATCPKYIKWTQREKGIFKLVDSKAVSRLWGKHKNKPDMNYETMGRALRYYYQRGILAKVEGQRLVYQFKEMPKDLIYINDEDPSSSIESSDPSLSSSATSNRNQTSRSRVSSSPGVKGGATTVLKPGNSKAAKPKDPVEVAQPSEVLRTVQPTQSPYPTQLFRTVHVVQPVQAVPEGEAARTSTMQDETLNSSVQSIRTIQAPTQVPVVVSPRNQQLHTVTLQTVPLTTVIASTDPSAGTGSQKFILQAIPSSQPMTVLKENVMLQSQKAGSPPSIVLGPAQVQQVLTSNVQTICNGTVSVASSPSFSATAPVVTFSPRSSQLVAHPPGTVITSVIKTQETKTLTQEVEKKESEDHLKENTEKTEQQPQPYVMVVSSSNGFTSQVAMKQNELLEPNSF

As to GCTACA, the binding signal in test [1] is 1.16 fold enrichment (6-mer frequency, TF over GST control); in [2], 1.07 fold enrichment (6-mer frequency, TF over GST control); in test [3] it was 1.22 fold enrichment (6-mer frequency, TF over GST control); in [4], 1.13 fold enrichment (6-mer frequency, TF over GST control); in [5], 1.17 fold enrichment (6-mer frequency, TF over GST control); in test [6] it was 1.21 fold enrichment (6-mer frequency, TF over GST control). Moreover, the binding signal in test [7] is 1.2 fold enrichment (6-mer frequency, TF over GST control); in test [8], 1.24 fold enrichment (6-mer frequency, TF over GST control); in test [9], 1.19 fold enrichment (6-mer frequency, TF over GST control).
As for TAGGAA, the binding signal in [1] is 1.07 fold enrichment (6-mer frequency, TF over GST control); in test [2], 1 fold enrichment (6-mer frequency, TF over GST control); in [3] it was 1.04 fold enrichment (6-mer frequency, TF over GST control); in test [4], 1.17 fold enrichment (6-mer frequency, TF over GST control); in test [5] it was 1.03 fold enrichment (6-mer frequency, TF over GST control); in test [6], 1.25 fold enrichment (6-mer frequency, TF over GST control). The binding signal was 1.23 fold enrichment (6-mer frequency, TF over GST control) in test [7]; 1.28 fold enrichment (6-mer frequency, TF over GST control) in [8]; 1.03 fold enrichment (6-mer frequency, TF over GST control) in [9].
On to CCAACA, for which the binding signal is 1.06 fold enrichment (6-mer frequency, TF over GST control) in test [1]; 1.11 fold enrichment (6-mer frequency, TF over GST control) in test [2]; 1.09 fold enrichment (6-mer frequency, TF over GST control) in [3]; 1 fold enrichment (6-mer frequency, TF over GST control) in test [4]; 1.04 fold enrichment (6-mer frequency, TF over GST control) in test [5]; 1.12 fold enrichment (6-mer frequency, TF over GST control) in [6]. Also, the binding signal was 1.01 fold enrichment (6-mer frequency, TF over GST control) in [7]; 1.01 fold enrichment (6-mer frequency, TF over GST control) in test [8]; 1.03 fold enrichment (6-mer frequency, TF over GST control) in test [9].
With ACATTC, the binding signal in test [1] was 1.41 fold enrichment (6-mer frequency, TF over GST control); in test [2], 1.32 fold enrichment (6-mer frequency, TF over GST control); in [3], 1.31 fold enrichment (6-mer frequency, TF over GST control); in test [4], 1.23 fold enrichment (6-mer frequency, TF over GST control); in [5], 1.37 fold enrichment (6-mer frequency, TF over GST control); in test [6], 1.25 fold enrichment (6-mer frequency, TF over GST control). The binding signal in test [7] is 1.24 fold enrichment (6-mer frequency, TF over GST control); in test [8] it was 1.23 fold enrichment (6-mer frequency, TF over GST control); in [9], 1.35 fold enrichment (6-mer frequency, TF over GST control).
For GAACAC, the binding signal in [1] was 1.25 fold enrichment (6-mer frequency, TF over GST control); in [2], 1.19 fold enrichment (6-mer frequency, TF over GST control); in test [3], 1.13 fold enrichment (6-mer frequency, TF over GST control); in [4] it was 1.17 fold enrichment (6-mer frequency, TF over GST control); in [5], 1.19 fold enrichment (6-mer frequency, TF over GST control); in test [6] it was 1.12 fold enrichment (6-mer frequency, TF over GST control). The binding signal in test [7] is 1.16 fold enrichment (6-mer frequency, TF over GST control); in test [8], 1.2 fold enrichment (6-mer frequency, TF over GST control); in [9] it was 1.08 fold enrichment (6-mer frequency, TF over GST control).
As to CCATCA, the binding signal in [1] was 1.26 fold enrichment (6-mer frequency, TF over GST control); in test [2], 1.21 fold enrichment (6-mer frequency, TF over GST control); in test [3], 1.22 fold enrichment (6-mer frequency, TF over GST control); in [4] it was 1.15 fold enrichment (6-mer frequency, TF over GST control); in test [5], 1.29 fold enrichment (6-mer frequency, TF over GST control); in test [6], 1.18 fold enrichment (6-mer frequency, TF over GST control). In addition, the binding signal is 1.19 fold enrichment (6-mer frequency, TF over GST control) in test [7]; 1.17 fold enrichment (6-mer frequency, TF over GST control) in [8]; 1.2 fold enrichment (6-mer frequency, TF over GST control) in [9].
Consider CGAAGC, for which the binding signal in test [1] was 1.39 fold enrichment (6-mer frequency, TF over GST control); in test [2], 1.36 fold enrichment (6-mer frequency, TF over GST control); in [3], 1.36 fold enrichment (6-mer frequency, TF over GST control); in test [4], 1.23 fold enrichment (6-mer frequency, TF over GST control); in test [5] it was 1.34 fold enrichment (6-mer frequency, TF over GST control); in [6] it was 1.26 fold enrichment (6-mer frequency, TF over GST control). The binding signal in test [7] is 1.2 fold enrichment (6-mer frequency, TF over GST control); in [8], 1.22 fold enrichment (6-mer frequency, TF over GST control); in [9] it was 1.49 fold enrichment (6-mer frequency, TF over GST control).
For TAATCC, the binding signal in test [1] is 1.29 fold enrichment (6-mer frequency, TF over GST control); in [2], 1.26 fold enrichment (6-mer frequency, TF over GST control); in test [3], 1.25 fold enrichment (6-mer frequency, TF over GST control); in [4], 1.34 fold enrichment (6-mer frequency, TF over GST control); in test [5], 1.15 fold enrichment (6-mer frequency, TF over GST control); in test [6], 1.25 fold enrichment (6-mer frequency, TF over GST control). For the same sequence, the binding signal in test [7] was 1.29 fold enrichment (6-mer frequency, TF over GST control); in [8], 1.28 fold enrichment (6-mer frequency, TF over GST control); in test [9], 1.35 fold enrichment (6-mer frequency, TF over GST control).

The values above are taken from publication PMC7862700, “An all-to-all approach to the identification of sequence-specific readers for epigenetic DNA modifications on cytosine”.
